# Reference: the supplement of paper PMC12632987
# Target: GABARAPL2, P60520
# Test: median log2 fold change of GCK-ALFA target abundance (FLAG IP / Myc IP barcode read proportion) (log2 ratio); each designed protein is fused to an ALFA-tag nanobody in HEK293 cells to bring the named protein to FLAG-tagged glucokinase (GCK); Myc marks an untargeted standard; higher = target protein stabilised (more abundant)
# Details: target protein: 3xFLAG-MCP-GCK-ALFA reporter; HEK293 landing pad (RPLP)
# In short: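 An ALFA-nanobody-fused binder library was recombined into HEK293 landing-pad cells and induced with 2 μg mL^−1 doxycycline. Cells were transfected with a plasmid expressing a FLAG-tagged target and a Myc-tagged standard. After 48 h, lysates underwent anti-FLAG and anti-Myc immunoprecipitation, and circular RNA barcodes were reverse transcribed, amplified and sequenced. Target abundance is the per-binder median log2 ratio of FLAG to Myc barcode read proportions. Barcodes needed ≥10^−7 proportion in both replicates, binders ≥3 barcodes per replicate, and a 10^−6 pseudocount was added; the two replicates were pooled.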
# Sequence of GABARAPL2, P60520 (P60520 whole entry, the tested form may be a part): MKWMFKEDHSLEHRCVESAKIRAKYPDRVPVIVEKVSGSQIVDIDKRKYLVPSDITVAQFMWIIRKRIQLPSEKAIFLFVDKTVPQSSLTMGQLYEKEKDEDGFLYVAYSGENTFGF
row,Binder,median log2 fold change
1,GBRAPL2_0_7215 (protein) MEELVEEAKKLSVEEAAELFVKRVEELVESGKATREELEALVEAAAKVLGEKIKKNKNEEDLDIAAEAADRIREILAKVDPELAAYADSEIGAEIMEAFS,0.0633
2,GBRAPL2_0_7222 (protein) MEELKEEMLKLSIEEASEKAVKTIKEAVESGKYSLEEIAELIEEMAEVIGELLKKEKKEESVDIAIEAADKIREILEKVDPNLAAYAYSEIGAEIMEAEE,0.133
3,GBRAPL2_0_7210 (protein) MEKILEEAKKLSVEEAAEYAVETVEELVKSGSLSPEELAELAKELLKVLIEKVKENGKEEDVEIADETIDRVREILRPVDPRLAAYVATEGYSELLELEE,-0.00179
4,GBRAPL2_0_7220 (protein) MEEFVKEMLELSIKEAAEAAVKYIKELVESGKYSLEEIEEAVEKIAEVLGEKLKKEKKEEAEDIAMEAADEIRKILSEKDPNLAAYAYSEIGAEIMEAWS,-0.0156
5,GBRAPL2_0_7240 (protein) MEALKAELLALSLEEAIARIEALTDEAVALIRADPEAGLAAAEELVEVLAEVVVERKDERLEEAVEAATDRLAAVVAEVDPREAAYLRAIMGSAIAEVES,0.0165
6,GBRAPL2_0_7212 (protein) MEEILEEISKLSIEEAAEKAIKLVKELVESKSLSTEELFELAKKLLEIIVEKVKEENKEESLEIARETADEIYEILKKVDPKEAAYVYTEIMEKILELEE,0.328
7,GBRAPL2_0_7234 (protein) KEELLKELLSLSLEEAKKAIKELAEEVIKLIKEDPEKGIEKAIELAEVFAEYLIERKDEELAKVIDEAIDKIVKEVEKVDPNAAAEIASEIGSAIYEVES,0.244
8,GBRAPL2_0_7221 (protein) MEKLVEEMKKLSVEEAAERFVKEIKEAVESGKYSLDEIAELIEAMAKVLGELLKKNKKEEDFDIAMKAADEVRKILEKVDPNLAAYAYSEIGAEIMEAEE,0.0252
9,GBRAPL2_0_7207 (protein) YEKEIEKAKTLTPEEAFKALKKLVKKLAKDKSVSKEELEALLEAILDLAYEIMAKEKTEEAEKAFDEIAEEATKAAAKRDPNLAAYIASYAGSLLMEYES,-0.0647
10,GBRAPL2_0_7230 (protein) IEERVEEMSKLSIEEAAAYAVEKVREMAESGEYSLEEIEEFVEKAAEVLGKKLKEEKKEEGLDIAAEAAREIREILSKVDPRLAALAESEIGAAIMEAEL,0.138
11,GBRAPL2_0_7223 (protein) MEKLKEEMLKLSIEEASKKAVETVKEMVESGKYSLEEIEEKIEAMAEVLGELLKKEKKEEAEEIAIKAADEIRKILEKKDPNLAAFAYSEIGAEIMEARE,0.33
12,GBRAPL2_0_7217 (protein) MEELIEKAKELSVEEAAELFVEEVKRLVESGKATDEELMELVEKAAEVLEEKMKESKDEEDEDIALEAADRIREILAEKDPRLAAYAYSEIGAGIMEASS,-0.0345
13,GBRAPL2_0_7229 (protein) IEEEIEEMKKLSIEEAAKRAVELVKEMAESGKYSLEEIAEFVEKAAEVLGEKLKEEKKEEGLDIAAEAADEIRKILSKIDPNLAAYAASEIGSEIMEVIS,-0.0242
14,GBRAPL2_0_7227 (protein) IEEKIKEMSKLSIEEAAKKAVELVKEMAESGKYSLEEIEEFVEAAAEVLGKKIKEEKKEEGLDIADEAARKIREILSKVDPRLAAYAASEIGAAIMEAIS,0.213
15,GBRAPL2_0_7226 (protein) MEETLEKIKKLSIKEAAEYVVEKVEELVKSGKYSLEEIEEIVSALADELGEKLKKENKEEGLDYAAEAADRIREILSKLDPNLAAFAYSEIGSEIMEAES,0.24
16,GBRAPL2_0_7216 (protein) MEELVEEARKLSIEEAAKLFVEKVKELVESGKATDEELMELVEAGAKVLGEKLKKEKKEEGLDIAMKAADEIREILEKKDPNLAAYAYSEIGAEIMEAAS,0.169

row,Binder,median log2 fold change
1,GBRAPL2_0_7209 (protein) YKERIEEAKKLSPEEAFKALKKLVKELAEDDSVSLEELEEILEAILELAYEIYKKEKTEEAEKAFDEIVDLATEAAAKRDPRLAAYIATFGGSLIMEAEL,-0.227
2,GBRAPL2_0_7238 (protein) AEELLKKLLEASVEEAIAAIKEAAEKAVKEIEKDPEAGLKAAEELAEVFAEVIIERKNEEVIKAVEEAADRIVAAAAKVDPNAAAYIASIIGSALYEYES,0.0105
3,GBRAPL2_0_7213 (protein) MEEFLKELKSLSIEEAAEKFVKKIEEMAKSGKYSLEEIEEIVEEMAKVLGEKVKKEKKEESLDIAAEAADKVREILEKIDPNLAAYAYSEIGAEIMEAAE,-0.118
4,GBRAPL2_0_7208 (protein) YKERIEEAKKLSPEEAYKALKELVKEIAEDKSISAEEREEILEEIIELAYEIYKKEKTEEAEKAFDEIVDLAVKAAAKVDPNLAAYIASFGGSLIMEAES,0.152
5,GBRAPL2_0_7218 (protein) MEELVEKARKLSVEEAAELFVEKVRELVESGKATDEELEALVEAAAEVLEEKIKKNKNEKDLDIAAEAADRIREILAKKDPRLAAFADSEIGAGIMEAAS,0.21
6,GBRAPL2_0_7237 (protein) MEELLEKLLSLSLEEAKKEIKKLADEVIELLRKDPEKGKEAAEELAEVFSEYLEKTKNEELEEVIDEAIDKIVEEMSKIDPREAAYIDSIFGSAIMEVEG,-0.0207
7,GBRAPL2_0_7232 (protein) MEEKIEELKKLSVEEAAKYFVETVKEAVESGKYSLEEIAELIEKMAEVLGEKLKEVKKEEAIDIAAKAADEVRKILSKLDPNLAAYAASEIGAEIMEAWS,0.0832
8,GBRAPL2_0_7219 (protein) MEEKVEEMKKLSIKEAAEAAVKLIKEMVESGKYSLEEIAEAVEKLAEVLGEKLKKEKKEEAEDIALEAARKIREILAKRDPNLAAYAYSEIGAEIMEASS,0.00483
9,GBRAPL2_0_7236 (protein) MEELLKRLLSLSLEEAKKEIKELAEKAIKLIKKDPEKGIKYAEELAKVFAEYLEKTKNEELAEVIDEAIDKIVEEVAKVDPNAAAAIASEIGSALYEVES,0.224
10,GBRAPL2_0_7239 (protein) MEELLKELLSLSLEEAKKKIKEKTEEAVKLIRKDPEKGLKYAEELVEVFAEVVVERKNEELEEVVDEATDRLVEEAAKIDPNEAAYLAAIRGSAIAEVEL,0.0745
11,GBRAPL2_0_7228 (protein) IEEEIEKISKLSIEEAAKAAVELVKEMAESGKYSLEEIEEFVEKAAEVLEKKIKEEKKEESLDIAAETADEVRKILEKIDPNLAAYAASEIGSGIMEAIS,0.048
12,GBRAPL2_0_7211 (protein) MEEILEKAKKLSVEEAAKYAVETVKSLVESGSLSPEELAELATKLLKVLIEKVKKDGKEESVEIAVETADKIREILKPVDPNLAADVDTEALSEILELEE,0.109
13,GBRAPL2_0_7214 (protein) MEEFLEELKKLSIEEAAKKAVEKVREMAESGKYSLEEIEEFVEKMAEVLGEKIKKEKKEESLDIAAEAADEIRKILEKVDPRLAAYADSEIGAEIMEAEE,0.0795
14,GBRAPL2_0_7233 (protein) MEEIVEELKKLSVEEAAEYFVKKVKEMVESGKYSLEEIEELIEKLAEVLGEKLKKNKKEEDLDIAAEAADKVREILLKRDPNLAAFAASEIGAEIMEAWS,0.0153
15,GBRAPL2_0_7224 (protein) MEEWIEKLKKLSIEEAAALVVEKIKELVESGKYSLEEIAEIVEKLARVLGEKLKEENKEEGLDLAAKAADEIRKILEKVDPNLAAFADSEIGSEIMEASS,0.136
16,GBRAPL2_0_7225 (protein) MEEELEKLKKLSIEEAAKYVVEKVKELVESGKYSLEEIADIVEKLARVLGEKLKEENKEEGLDLAAKAADEIRKILSKLDPNLAAYADSEIGAEIMEASS,-0.0692
